MCF10A rerep: induces DNA re-replication in MCF 10a normal breast cells; MCF 10A DNA re-replication, Hoechst nuclear intensity, 48 h; Potency, µM (series often up to 46.1 µM), for the others: top-dose activity, positive = re-replication, hits mostly activators; 2.9% of 350,000 active; AID 624296; further: % of control where 0% means no effect; nearly all actives have a fitted effect of over 50% in size
12-LOX inh: inhibitors of human 12S-lipoxygenase ALOX12 | P18054 | purified 12hLO, xylenol orange hydroperoxide absorbance | Potency, µM (doses to about 108 µM), for inactives: at the top dose activity change, negative = inhibition, hits mostly inhibitors | 1.1% of 580,000 active; further: on the % scale 0 is the no-effect control and ±100 the full control effect
Target sequence (P18054 whole entry, looked up): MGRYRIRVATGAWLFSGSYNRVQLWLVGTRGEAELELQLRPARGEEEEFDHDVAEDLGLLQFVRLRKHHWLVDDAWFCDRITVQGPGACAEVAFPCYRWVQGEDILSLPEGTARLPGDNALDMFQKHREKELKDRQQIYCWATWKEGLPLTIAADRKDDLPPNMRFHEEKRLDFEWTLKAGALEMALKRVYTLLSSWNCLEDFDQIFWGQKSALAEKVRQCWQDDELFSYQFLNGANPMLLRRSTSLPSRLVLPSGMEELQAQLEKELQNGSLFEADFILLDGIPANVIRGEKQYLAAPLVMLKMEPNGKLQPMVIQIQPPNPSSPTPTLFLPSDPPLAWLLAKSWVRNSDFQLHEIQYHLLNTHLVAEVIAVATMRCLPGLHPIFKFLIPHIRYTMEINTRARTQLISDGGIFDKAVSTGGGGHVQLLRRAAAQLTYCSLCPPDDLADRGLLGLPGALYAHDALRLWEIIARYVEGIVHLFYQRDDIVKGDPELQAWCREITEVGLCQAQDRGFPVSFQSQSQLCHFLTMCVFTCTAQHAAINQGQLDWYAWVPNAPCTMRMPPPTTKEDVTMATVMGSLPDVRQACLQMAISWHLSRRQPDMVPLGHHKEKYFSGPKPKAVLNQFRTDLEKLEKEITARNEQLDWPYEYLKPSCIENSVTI
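Hydroperoxide product was detected by ferrous iron/xylenol orange as the 573 to 405 nm absorbance ratio. Arachidonic acid at 40 uM (final) was turned over for 30 min at room temperature by 150 nM human 12hLO, pH 7.0 Hepes buffer, after 15 min compound preincubation.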
PINK1 expr mod: changes PINK1 expression | PINK1 immunofluorescence, high-content cytometry, 24 h | Potency, µM (series often up to 76.6 µM), inactives show top-dose activation (PINK1 increase), most hits filed as activators | 0.2% of 410,000 active; active means well fitted activation curve with a large enough effect; inconclusive means small, poorly fitted or top-dose-only effect; cell line not stated here; further: % of control where 0% means no effect; nearly all actives have a fitted effect of over 65% in size
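Stable cell line treated 24 h with compounds at 5 concentrations (CCCP controls), then fixed and immunostained for PINK1 plus nuclear and cell stains; PINK1 immunofluorescence quantified by laser-scanning microplate cytometry.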
KB-V1 cytotox: KB-V1 MDR subline cytotoxicity; 3.4% of 400,000 active; KB-V1 MDR cells viability, CellTiter-Glo, 72 h; Potency, µM (series often up to 46.1 µM), actives largely listed as cytotoxic; further: on the % scale 0 is the no-effect control and ±100 the full control effect; nearly all actives have a fitted effect of over 60% in size
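KB-V1 MDR subline cells in DMEM (phenol-red free, 10% FBS) exposed to compounds in qHTS concentration series for 72 h at 37 degrees C. Viability read by CellTiter-Glo luminescence; concentration-effect curves fitted after normalization and correction.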
SW480 rereplic: induces DNA re-replication in SW480 colon adenocarcinoma cells; Potency, µM (titrated, usually from 46.1 µM), inactives show top-dose re-replication activation, hits mostly activators; SW480 DNA re-replication, Hoechst DNA content imaging, 48 h; 1.8% of 340,000 active; further: % of control where 0% means no effect; nearly all actives have a fitted effect of over 55% in size
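Treated cells incubate 48 hr (37 C, 5% CO2), are stained 40 min with Hoechst, and nuclear fluorescence is enumerated; a rise in nuclei with high DNA signal marks re-replication.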
KB-3-1 tox: kills parental KB-3-1 adenocarcinoma cells | 1.4% of 400,000 active | KB-3-1 viability, CellTiter-Glo ATP luminescence, 72 h | Potency, µM (doses to about 46.1 µM), usual class: cytotoxic | AID 1347075; further: on the % scale 0 is the no-effect control and ±100 the full control effect; nearly all actives have a fitted effect of over 60% in size
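Parental KB-3-1 adenocarcinoma cells in phenol-red-free DMEM with 10% FBS were pin-treated with compounds at several concentrations, incubated 72 h at 37 °C, and viability read by CellTiter-Glo luminescence; concentration-effect curves were fitted after normalization.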
Numbers without * were called inactive; i = inactive; ? = inconclusive; / = no result given; ! = repeats disagree; [ ] = dose if it differs, or a comment. An excerpt weighted towards active compounds, which were near 5.8% of everything screened. Unless noted, the call rests on the fitted dose curve; in most records, active means well fitted curve in the direction sought with a large enough effect; inconclusive means small, poorly fitted or top-dose-only effect, or another doubt; inactive means no such curve, though single readings can be large; an effect the other way counts as inactive or inconclusive. Potency means the concentration at half of the fitted maximal effect.

SMILES | MCF10A rerep | 12-LOX inh | PINK1 expr mod | KB-V1 cytotox | SW480 rereplic | KB-3-1 tox
Cc1ccc(C)c(-n2nnnc2SCC(=O)c2ccc(Cl)s2)c1 | / | 21% | / | / | / | /
COC[C@H]1CCCN1[C@@H]1[C@H](O)[C@H](CO)O[C@@H]1CNCc1cccc(Cl)c1 | / | 20% | / | / | / | /
COc1ccc(NC(=O)c2sc3nc(N4CCCC4)c4c(c3c2N)CC(C)(C)OC4)c(OC)c1 | ? | 9% | 5% | i | 2.9µM* | i
CC(C)(C)C(=O)/C=c1/[nH]c(=O)/c(=C/c2ccccc2F)s1 | / | 2% | / | / | / | /
Cc1cc(C)c(S(=O)(=O)ON2C(=O)c3ccccc3C2=O)cc1C | 7.3µM* | ? | 0% | i | ? | i
COc1ccc(-c2nc(C#N)c(NCCN(C)C)o2)cc1OC | / | -1% | / | / | / | /
COc1ccc(CCC(=O)Nc2cnc3ccccc3c2)cc1 | 3% | 13µM* | 2% | i | -1% | i
CCN(CC)C(=O)CSC(Nc1ccc(F)cc1)=C(C#N)C#N | -1% | 0% | 0% | i | 1% | i
Cc1ccc(C)c(/C=C/C(=O)c2ccccc(=O)c2O)c1 | 18µM* | 20µM* | 7% | 8.2µM* | -651% | 12µM*
CCCc1nc2ccccc2c(C(=O)OCC(=O)NCc2ccco2)c1CC | 18% | -26% | -2%[38.3 µM] | 5.8µM* | -7% | i
Cc1ccc(NC(=S)Nc2ccccn2)c(C)c1 | 11% | 11µM* | -2% | i | 3% | i
Cc1cc(NC(=O)Nc2cccc(C(F)(F)F)c2)n(C)n1 | 23% | -6% | 1% | i | -6% | i
COc1ccc(C2=Nn3c(nnc3-c3ccco3)SC2)cc1OC | 53%[0.0737 µM] | -17% | 2% | ? | -28% | i
CN(Cc1ccccc1)S(=O)(=O)c1ccc(Cl)c(C(=O)NCc2ccncc2)c1 | 19% | -13% | 0% | ? | 8% | i
COc1cc2c(cc1OC)-c1c(c(C(=O)Nc3cccnc3)nn1-c1ccccc1)C2 | / | 37% | / | / | / | /
Cc1ccc(-c2nn3c(N(C)C)cc(C)nc3c2C)cc1 | / | 3% | / | / | / | /
Cc1cc(N/N=C/c2ccc3c(c2)OCO3)nc2ccccc12 | 16µM* | ? | ? | i | ? | i
COc1cccc(NC2c3ccccc3C(=O)N2Cc2ccccc2Cl)c1 (stereo unspecified) | ? | 0% | 1% | i | 21µM* | i
CCOC(=O)C1=C(C)N(c2ccc(OCC)cc2)C(=O)/C1=C\c1ccco1 | 16µM* | ? | 6% | i | 17% | i
Cc1cc(Cl)ccc1NC(=S)Nc1ccccn1 | 6% | ? | 4% | i | 18% | i
OCC1CCCCC1CN1CCNCC1 (stereo unspecified) | / | -9% | / | / | / | /
Cc1ccc(CSc2nnc(-c3cccs3)n2C)cc1 | -14% | -9% | / | i | 3% | i
CCC(NC(=O)c1cc(Cn2ccc3ccccc32)[nH]n1)c1ncccc1C (stereo unspecified) | / | 111% | / | / | / | /
O=C(NCCN1C(=O)S/C(=C\c2ccc(Cl)c(Cl)c2)C1=O)c1cnccn1 | ? | 13% | 12% | i | 2% | i
O=C(NNc1c2ccccc2nc2ccccc12)c1ccccc1O | 7% | -15% | 4% | 21µM* | -12% | i
SMILES | MCF10A rerep | 12-LOX inh | PINK1 expr mod | KB-V1 cytotox | SW480 rereplic | KB-3-1 tox
CCCCN(CC)c1ccc(NS(=O)(=O)c2ccc(C(C)=O)cc2)cc1C(=O)O | / | -80% | / | / | / | /
Cc1noc(CSc2ccccc2C(=O)N2CCC(C)CC2)n1 | / | 9% | / | / | / | /
CN(C)CCCNC(=O)c1nc(-c2ccc3[nH]ccc3c2)no1 | / | -21% | / | / | / | /
CCc1ccc(NC(=S)NC2CC3CCCC(C2)N3Cc2cccs2)cc1 (stereo unspecified) | 0% | ? | / | 18µM* | 15µM* | i
O=C1CC2c3ccccc3C1C1C(=O)N(CCc3ccccc3)C(=O)C21 (stereo unspecified) | 11% | -9% | -1% | i | -14% | i
Cc1ccc(Nc2nnc(SCC(=O)c3ccc(O)cc3O)s2)cc1 | ? | 45µM* | -2% | i | 5% | i
COc1ccc(OC)c(NC(=O)N(C)CCc2noc(C(=O)NCc3ccccc3)n2)c1 | / | 2% | / | / | / | /
COc1ccc(-c2cc(C(=O)Nc3c(C)nn(Cc4ccccc4Cl)c3C)no2)cc1 | 10µM* | 0% | ? | i | 8% | i
O=C(Nc1ccc(Oc2ccc(S(=O)(=O)N3CCOCC3)cn2)cc1)c1ccco1 | 4% | -7% | 3% | 18µM* | -7% | i
CCc1ccc2nc(/N=C(\N)NC(=O)c3ccccc3N)nc(C)c2c1 | / | 52% | / | / | / | /
Cc1cccc(NC(=O)c2ccc([N+](=O)[O-])o2)n1 | ? | 0% | -5% | ? | 3.7µM* | i
O=C1Nc2ccccc2CC12CCN(CC1CC1)CC2 | / | 19%[176 µM] | / | / | / | /
CC(C)(C)S(=O)(=O)/C(C#N)=N/Nc1ccc(Cl)cc1 | ? | ? | 28µM* | ? | 1% | ?
c1ccc(CNC[C@H]2Cn3c(-c4ccc5c(c4)OCCO5)cnc3CO2)cc1 | / | 56%[176 µM] | / | / | / | /
CCc1ccccc1NC(=S)NCC1CCN(c2ccc(OC)cc2)C1 (stereo unspecified) | ? | ? | 0% | 21µM* | -8% | ?
N#CC(C(=O)NCCc1ccccc1)c1nc2ccccc2nc1N1CCCCC1 (stereo unspecified) | 21µM* | 9% | 5% | i | ? | i
CCN(CC)c1ccc(NC(=O)c2ccccc2F)cc1S(=O)(=O)Nc1ccccc1OC | 2% | ? | 0% | 9.2µM* | -79% | i
COc1ccccc1-n1[nH]c(C)c(Cc2ccccc2Cl)c1=O | / | 5% | / | / | / | /
Nc1c(S(=O)(=O)c2cccs2)c2nc3ccccc3nc2n1/N=C/c1cccc(O)c1 | 6.5µM* | 0% | 6% | ? | ? | ?
COc1cc(NS(=O)(=O)c2ccc(Br)cc2)c(OC)cc1NC(=O)c1ccco1 | -1% | 11% | 0% | 8.2µM* | 6% | i
CNC(=O)/C(C#N)=C/c1c(N(Cc2ccccc2)Cc2ccccc2)nc2c(C)cccn2c1=O | ? | -14% | 1% | 23µM* | 0% | 16µM*
